# Screening data deposited in PubChem by National Center for Advancing Translational Sciences (NCATS).
# Hits are enriched below; roughly 18% of the tested compounds scored in any of these assays.
# CtBP-E1A blk: CtBP/E1A binding inhibition. AID 651724. AlphaScreen GST-E1A/His-CtBP binding, 1536-well; hits give low values. 340,000 tested, 0.49% active. activity change, % (no concentration beside the values); in the data active = activity change below about -65%; inconclusive = mostly about -30% to -63%
#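 Homogeneous bead-based format: GST-tagged E1A captured on glutathione donor beads, His-tagged CtBP on nickel acceptor beads; compounds precede bead addition by 2 h at 37 °C.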
# Six1-Eya2 blk: blocks human Six1 binding to Eya2; Q15475+O00167; AlphaScreen GST-Six1/His-Eya2 binding, biochemical; hits give low values; activity change, % (test concentration not listed); 360,000 tested, 0.56% active; in the data active = activity change below about -65%; inconclusive = mostly about -30% to -63%
# Target sequence (O00167 whole entry, looked up): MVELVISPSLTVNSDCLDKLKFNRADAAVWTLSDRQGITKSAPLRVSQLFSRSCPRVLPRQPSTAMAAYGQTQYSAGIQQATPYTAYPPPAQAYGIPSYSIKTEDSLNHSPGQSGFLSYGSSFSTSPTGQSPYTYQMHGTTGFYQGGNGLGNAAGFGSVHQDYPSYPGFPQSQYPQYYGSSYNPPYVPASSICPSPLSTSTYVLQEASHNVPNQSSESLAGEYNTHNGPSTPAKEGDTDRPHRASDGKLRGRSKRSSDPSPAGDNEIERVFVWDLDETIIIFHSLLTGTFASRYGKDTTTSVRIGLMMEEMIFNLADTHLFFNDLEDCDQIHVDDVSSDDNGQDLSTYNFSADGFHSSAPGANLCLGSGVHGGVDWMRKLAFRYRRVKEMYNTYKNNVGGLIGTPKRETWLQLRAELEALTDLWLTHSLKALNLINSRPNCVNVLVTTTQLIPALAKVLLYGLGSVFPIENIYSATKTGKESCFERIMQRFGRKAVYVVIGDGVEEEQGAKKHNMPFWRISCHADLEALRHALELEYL
# Target sequence (Q15475 whole entry, looked up): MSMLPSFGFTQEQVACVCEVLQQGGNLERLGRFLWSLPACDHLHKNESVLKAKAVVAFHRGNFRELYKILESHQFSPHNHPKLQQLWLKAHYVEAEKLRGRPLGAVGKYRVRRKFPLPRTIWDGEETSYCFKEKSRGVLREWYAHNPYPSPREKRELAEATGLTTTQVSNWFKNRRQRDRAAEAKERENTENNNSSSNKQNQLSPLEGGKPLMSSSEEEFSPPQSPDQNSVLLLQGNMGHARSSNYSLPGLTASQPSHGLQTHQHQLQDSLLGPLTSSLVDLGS
#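 AlphaScreen luminescence read after one hour at 37 °C in darkness. Pin-transferred compounds met GST-Six1 and His-Eya2 protein (5X stock 250 nM/500 nM) plus glutathione donor and Ni-chelate acceptor beads (5X, 50 ug/mL).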
# TDP1 inh: TDP1 (human) enzyme inhibition | 350,000 tested, 0.28% active | Q9NUW8 | AID 485290 | Potency, µM (titrated, usually from 130 µM), inactives show top-dose activity change, negative = inhibition, usual class: inhibitors | recombinant TDP1, AlphaScreen DNA substrate cleavage; note: potency is the fitted concentration of half-maximal effect; nearly all actives have a fitted effect of over 40% in size
#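 Compounds were preincubated with Tdp1 (1 nM final) for 15 min at room temperature before substrate (15 nM final) started a 5 min reaction; beads (10 ug/ml final) were then added for 10 min before AlphaScreen detection.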
# DT40 TDP1 CPT: DT40-hTDP1 cell growth loss with CPT; chicken DT40 Tdp1-/-;hTDP1 cells + 20 nM CPT, ATP luminescence, 48 h; 420,000 tested, 12% active; AID 686979; Potency, µM (series often up to 46.2 µM), for the others: top-dose activity change, negative = growth inhibition, actives largely listed as inhibitors; note: potency is the fitted concentration of half-maximal effect; nearly all actives have a fitted effect of over 55% in size
#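 Chicken DT40 Tdp1-/- cells stably complemented with human TDP1 were seeded at 400 cells/well in medium containing 20 nM camptothecin, exposed to pin-transferred compounds, and grown at 37 °C for at least 48 hr. Viability was read as ATP luminescence.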
# DT40 TDP1 no CPT: qHTS for Inhibitors of human tyrosyl-DNA phosphodiesterase 1 (TDP1): qHTS in cells in absence of CPT; Potency, µM (titrated, usually from 46.2 µM), for inactives: top-dose activity change, negative = growth inhibition, most hits filed as inhibitors; DT40 Tdp1-/- hTDP1 cells, no CPT, ATP luminescence, 48 h; AID 686978, 2013; 420,000 tested, 15% active; note: potency is the fitted concentration of half-maximal effect; nearly all actives have a fitted effect of over 55% in size
#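 A cellular qHTS used chicken DT40 cells lacking endogenous Tdp1 but carrying stably transfected human TDP1. Compounds were applied without camptothecin, and cell growth kinetics were judged by ATP-dependent luminescence after ≥48 hr.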
# IL1B secr inh: inflammasome signaling inhibition, IL-1 beta readout | AID 743279 | activity change, % at 57.5 µM | 360,000 tested, 4.7% active | THP-1 LPS/ATP IL-1B secretion, AlphaLISA, 16 h; hits give low values; in the data active = activity change below about -50%; inconclusive = mostly about -30% to -49%
#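 Secreted IL-1B measured by AlphaLISA bead assay after 16 h compound exposure of THP-1 cells; compounds (final up to 57.5 uM) added 1 h before LPS (250 ng/mL) and ATP (1.25 mM) stimulation; lower signal means less secretion.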
# Active calls of the source: *; u = inconclusive; x = no result shown; [ ] = remark or other dose. Unless noted, calls come from the whole dose curve; as a rule, active = well fitted curve in the direction sought with a large enough effect; inconclusive = small, poorly fitted or top-dose-only effect, or another doubt; inactive = no such curve, though single readings can be large; an effect the other way counts as inactive or inconclusive. % is set by controls: 0 for no effect and ±100 for the full control effect.
SMILES,CtBP-E1A blk,Six1-Eya2 blk,TDP1 inh,DT40 TDP1 CPT,DT40 TDP1 no CPT,IL1B secr inh
CC(C)COc1ccc(C(=O)N2CCN(CCc3ccncc3)CC2)cc1,x,x,-3%,u,u,x
O=C(CN1C(=O)COc2ccc(S(=O)(=O)NC3CCCC3)cc21)Nc1ccc(Cl)cc1F,x,x,2%,u,u,x
CC(C)NC(=S)NC(c1ccccc1)(c1ccccc1)c1ccccc1,-28,u,x,u,23µM*,-1
O=C(NCCc1cccc(Cl)c1)c1ccc(Cl)c([N+](=O)[O-])c1,4,-18,1%,u,21µM*,-98*
COc1cc(F)ccc1CN1CCC(n2nccc2NC(=O)C2CCOC2)CC1 (stereo not drawn),5,2,2%[56.1 µM],5%,-11%,8
COc1ccc(NC(=S)N(CCCN2CCOCC2)Cc2cn(C)c3ccccc23)cc1OC,0,-27,8%,-29%,u,-11
O=C(NCc1ccccc1)c1cccn1-c1nnc(N2CCCC2)s1,x,x,3%,-21%,u,x
CCCC1=Nc2cc(C(=O)NCc3ccccc3)ccc2Sc2ccccc21,x,x,0%,4.1µM*,3.3µM*,x
CN(C)CCNc1nc2c(c(=O)[nH]c(=O)n2C)n1CCOc1ccccc1,-16,-15,x,u,-19%,-14
N#Cc1ccccc1/C=N/Nc1nc(-c2ccccc2)c2cc(Br)ccc2n1,-1,-3,2%,u,u,u
Cc1ccc(C(=O)Nc2ccc3c(c2)OCO3)o1,0,-5,5%,15µM*,16µM*,22
Cc1nn(Cc2ccc(Cl)cc2)c(C)c1NC(=O)c1ccc([N+](=O)[O-])cc1,2,1,5%,1%,u,-74*
Cc1cccn2c(=O)c(/C=C(\C#N)C(=O)NC3CCS(=O)(=O)C3)c(N3CCC(C(N)=O)CC3)nc12 (stereo not drawn),-5,2,6%,3%,-5%,0
CCOC(=O)c1ccc(Nc2ncnc3c2cnn3-c2cccc(Cl)c2)cc1,x,x,3%,2%,u,x
CN(Cc1ccccc1)C(=O)c1cccc(NC(=O)Cc2ccc(NC(=O)C3CCN(C(=O)C4CC4)CC3)cc2)c1,0,9,x,-1%,-16%,-11
CC(=O)Nc1ccc(NC(=O)CSc2nnc(NC(=O)c3ccccc3F)s2)cc1,-5,-11,x,-1%,-25%,-4
CC(C)(C)C#CCn1c(/C=[N+](\[O-])C2CCCCC2)nc2ccccc21,0,-3,x,12µM*,18µM*,18
C=CCn1c(SCc2ccccc2C#N)nnc1-c1ccccc1O,-3,-1,0%,-18%,-15%,-1
CCc1ccc(C(=O)NNC(=O)OC)cc1,-2,2,u,u,29µM*,6
CCOc1ccc(CC(=O)NCCc2csc(-c3ccc(C)cc3)n2)cc1,x,x,7%,u,21µM*,x
COc1ccccc1C(=O)NCCC(=O)Nc1nc2ccccc2[nH]1,-9,0,-6%[0.505 µM],3%,u,u
COc1cccc(C2c3cc4c(cc3OC(NNC(N)=O)C2C)OCO4)c1O (stereo not drawn),-5,-7,x,4.6µM*,4.1µM*,33
CN(CC(=O)Nc1cc(S(=O)(=O)N2CCCC2)ccc1Cl)Cc1nc2ccccc2c(=O)[nH]1,-9,-2,x,u,21µM*,0
